Source: PubChem BioAssay
Active and inactive are the calls of the source. Unless noted, no rule for the calls is given here.

Legend:
[1] = A549 cell viability effects, profiling panel, calcein-AM fluorescence, 48 h, basal (AID 1162); settings: higher = more signal; also: test concentration not given here
[2] = adipocyte viability effects, profiling panel, cell-based, 3T3-L1 adipocytes, calcein-AM fluorescence, 48 h, basal (AID 1163); settings: 3T3-L1 adipocytes viability, higher = more signal; also: test concentration not given here
[3] = HepG2 cell viability effects, profiling panel, calcein-AM fluorescence, 48 h, basal (AID 1164); settings: higher = more signal; also: test concentration not given here
[4] = MM1S cell viability effects, profiling panel, calcein-AM fluorescence, 48 h, basal (AID 1165); settings: higher = more signal;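 also: viability of MM1S multiple myeloma cells under basal unstimulated conditions; test concentration not given here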
[5] = basal RPMI8226 viability, no added stimulus, profiling panel, cell-based, calcein-AM fluorescence, 48 h, PK04 Diversity Set (AID 1166); settings: RPMI8226 myeloma viability, higher = more signal;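 also: cells grown under basal conditions without added stimulus; test concentration not given here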
[6] = basal HepG2 mitochondrial membrane potential changes, profiling panel, cell-based, JC-1 fluorescence, 24 h, 100 nL compound (AID 1167); settings: higher = more signal; also: test concentration not given here
[7] = basal 3T3-L1 adipocyte mitochondrial potential changes, profiling panel, cell-based, JC-1 fluorescence, 3T3-L1 adipocytes, 24 h, 100 nL compound (AID 1168); settings: JC-1 mitochondrial fluorescence, higher = more signal, called active from +8 up or from −8 down; also: test concentration not given here
[8] = basal RPMI8226 mitochondrial membrane potential changes, profiling panel, cell-based, JC-1 fluorescence, 24 h, 100 nL compound (AID 1169); settings: RPMI8226 myeloma, JC-1 mitochondrial potential fluorescence, higher = more signal; also: test concentration not given here
[9] = basal MM1S mitochondrial membrane potential changes, profiling panel, cell-based, JC-1 fluorescence, 24 h, 100 nL compound (AID 1170); settings: higher = more signal; also: test concentration not given here
[10] = A549 lung cancer cell viability effects, profiling panel, resazurin fluorescence, 24 h, PK04 Diversity Set (AID 1171); settings: higher = more signal, called active from +8 up or from −8 down; also: test concentration not given here
[11] = HepG2 liver cancer cell viability effects, profiling panel, resazurin fluorescence, 24 h, PK04 Diversity Set (AID 1172); settings: higher = more signal; also: test concentration not given here
[12] = basal S. cerevisiae growth modulation, no modifier, primary screen, OD600, strain BY4716, 24 h, basal condition (AID 1173); settings: OD600, 24 h, higher = more signal, called active from +8 up or from −8 down
[13] = MM1S myeloma cell viability, profiling panel, resazurin fluorescence, basal, 24 h, PK04 Diversity Set (AID 1174); settings: higher = more signal, called active from +8 up or from −8 down;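 also: MM1S multiple myeloma cell line; test concentration not given here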
[14] = target: Dihydroorotate dehydrogenase (quinone), mitochondrial (Plasmodium falciparum (isolate 3D7)) (UniProt Q08210); test: PfDHODH enzyme inhibitors, primary screen, biochemical, C-terminal His tag, absorbance 600 nm (AID 1175); settings: DCIP absorbance 600 nm, higher = more signal, called active from +8 up or from −8 down;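 also: recombinant parasite enzyme with a five histidine tag at its C terminus; test concentration not given here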
Dihydroorotate dehydrogenase (quinone), mitochondrial (Plasmodium falciparum (isolate 3D7)), sequence (Q08210 whole entry, looked up): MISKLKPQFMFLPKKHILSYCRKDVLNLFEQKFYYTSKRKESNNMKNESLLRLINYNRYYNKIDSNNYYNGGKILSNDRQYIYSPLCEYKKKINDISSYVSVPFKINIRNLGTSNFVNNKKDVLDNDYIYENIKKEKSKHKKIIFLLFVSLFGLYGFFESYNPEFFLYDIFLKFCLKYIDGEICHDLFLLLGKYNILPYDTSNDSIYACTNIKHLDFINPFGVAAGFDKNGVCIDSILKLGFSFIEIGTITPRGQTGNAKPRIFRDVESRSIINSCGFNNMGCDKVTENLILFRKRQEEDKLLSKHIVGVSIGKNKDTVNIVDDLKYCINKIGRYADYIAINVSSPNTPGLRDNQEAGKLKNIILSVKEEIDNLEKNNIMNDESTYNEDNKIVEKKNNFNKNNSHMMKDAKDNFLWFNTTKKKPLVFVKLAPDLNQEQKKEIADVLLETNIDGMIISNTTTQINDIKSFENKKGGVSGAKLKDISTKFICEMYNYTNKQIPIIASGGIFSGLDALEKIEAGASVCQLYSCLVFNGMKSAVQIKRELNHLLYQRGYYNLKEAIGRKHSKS

[15] = P. aeruginosa biofilm formation inhibitors, primary screen, strain PAO1, LB-PBS medium, absorbance 600 nm (AID 1176); also: test concentration not given here; settings: P. aeruginosa PAO1 growth/biofilm, A600, 12 h; higher = more signal
[16] = S. cerevisiae RM11-1a growth modifiers, primary screen, strain RM11-1a, OD600, basal, 24 h (AID 1177); settings: OD600, 24 h, higher = more signal, called active from +8 up or from −8 down;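 also: cultures grown under basal conditions with no added stressor; test concentration not given here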
[17] = E. coli acrAB mutant growth effects, primary screen, E. coli filamentation inducers, strain DRC39, OD650, 24 h (AID 1178); settings: higher = more signal, called active from +8 up or from −8 down;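 also: growth measured as culture turbidity by optical density at 650 nm; test concentration not given here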
[18] = E. coli acrAB mutant growth effects, primary screen, E. coli filamentation inducers, strain DRC39, OD650, 48 h (AID 1179);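 also: screen aims at cell division blockers that make cells filament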; settings: E. coli DRC39 delta-acrAB growth, higher = more signal, called active from +8 up or from −8 down
[19] = RPMI8226 myeloma cell viability, profiling panel, resazurin fluorescence, basal, 24 h, PK04 Diversity Set (AID 1180); settings: higher = more signal;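 also: RPMI8826 multiple myeloma cell line at 5000 cells per well; test concentration not given here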
[20] = target: E3 ubiquitin-protein ligase XIAP (Homo sapiens) (UniProt P98170); test: XIAP binders, primary screen, biophysical, small-molecule microarray, fluorescence 635 nm (AID 1181); settings: small-molecule microarray binding, higher = more signal;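 also: score merges 667 nm emission and signal to noise over triplicate slides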
E3 ubiquitin-protein ligase XIAP (Homo sapiens), sequence (P98170 whole entry, looked up): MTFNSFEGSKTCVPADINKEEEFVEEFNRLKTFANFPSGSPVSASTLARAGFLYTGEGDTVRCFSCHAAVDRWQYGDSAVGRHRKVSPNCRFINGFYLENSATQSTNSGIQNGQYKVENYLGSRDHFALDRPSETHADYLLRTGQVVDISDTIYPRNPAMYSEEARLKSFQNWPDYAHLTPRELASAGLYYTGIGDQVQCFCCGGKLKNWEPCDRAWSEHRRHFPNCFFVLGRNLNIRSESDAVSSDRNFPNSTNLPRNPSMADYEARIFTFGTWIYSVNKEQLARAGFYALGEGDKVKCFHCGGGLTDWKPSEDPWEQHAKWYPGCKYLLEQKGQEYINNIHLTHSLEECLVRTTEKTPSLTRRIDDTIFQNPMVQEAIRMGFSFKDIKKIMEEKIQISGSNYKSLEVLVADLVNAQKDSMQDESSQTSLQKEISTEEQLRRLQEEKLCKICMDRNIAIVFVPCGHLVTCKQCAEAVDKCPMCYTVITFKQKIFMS

Row | SMILES | z-score [1] | z-score [2] | z-score [3] | z-score [4] | z-score [5] | z-score [6] | z-score [7] | z-score [8] | z-score [9] | z-score [10] | z-score [11] | z-score [12] | z-score [13] | composite z-score [14] | z-score [15] | z-score [16] | z-score [17] | z-score [18] | z-score [19] | composite z-score [20]
1 | CC(CCN1CCc2nc(-c3ccccc3)c(-c3ccccc3)cc2C1)=NOC[C@@H](O)COCc1ccco1 | 1.53 | -0.0838 | 2.01 | -0.293 | 0.465 | 1.65 | -0.278 (inactive) | 1.09 | -0.174 | -0.684 (inactive) | -1.2 | -2 (inactive) | -1.88 (inactive) | -0.727 (inactive) | -0.0417 (inactive) | 0.358 (inactive) | 0.943 (inactive) | 1.14 (inactive) | -1.31 | 0.239
2 | CC(C)CON=C1C[C@@H](O)[C@@H](O)[C@@H]2[C@@H]3C(=O)N(C4CCCCC4)C(=O)[C@@H]3CC[C@H]12 | 0.325 | 0.274 | 0.232 | 0.768 | -0.909 | -0.357 | 0.0297 (inactive) | 0.0139 | -0.0788 | -0.318 (inactive) | -0.451 | -0.197 (inactive) | -0.143 (inactive) | 0.603 (inactive) | -0.118 (inactive) | -0.207 (inactive) | -0.651 (inactive) | 0.272 (inactive) | -0.365 | 0.224
3 | COC(=O)CC=C[C@@H](C)[C@@H](C=NO[C@H](C)c1cn([C@H](CO)Cc2ccccc2)nn1)OC | -0.0647 | 0.304 | -0.458 | 0.209 | 0.0397 | -0.741 | -1.24 (inactive) | 0.923 | 1.74 | 0.556 (inactive) | 0.167 | -0.285 (inactive) | -0.242 (inactive) | -0.184 (inactive) | 0.368 (inactive) | -0.212 (inactive) | 0.0343 (inactive) | -0.265 (inactive) | 0.261 | -0.142
4 | CC(C)=CCCC(C)=CCON=C1C[C@@H](O)[C@@H](O)[C@@H]2[C@@H]3C(=O)N(C4CCCCC4)C(=O)[C@@H]3CC[C@@H]12 | -0.972 | -0.345 | -1.14 | -2.39 | -1.36 | -1.64 | -1.22 (inactive) | -0.258 | -0.859 | 0.023 (inactive) | -0.199 | -0.81 (inactive) | -0.454 (inactive) | -0.42 (inactive) | 0.565 (inactive) | -0.709 (inactive) | 0.0915 (inactive) | -0.742 (inactive) | -0.51 | 0.0905
5 | C[C@@H]1C=CCC(=O)OC[C@H]2O[C@@H](C=C[C@@H]2O)[C@H](C)C=CCC(=O)OC1 | 0.164 | -0.0309 | 1.37 | 0.35 | 0.72 | 0.909 | 1.27 (inactive) | -0.0914 | 1.21 | -0.976 (inactive) | -0.444 | -1.03 (inactive) | 0.324 (inactive) | -0.793 (inactive) | 0.565 (inactive) | -2.26 (inactive) | 0.577 (inactive) | 0.205 (inactive) | -0.667 | -0.0826
6 | CCOC(=O)CCN1C(=O)[C@H]2[C@H]3[C@H](O)[C@H](O)CC(=NNC(=O)OCc4ccccc4)[C@@H]3CC[C@H]2C1=O | -0.0996 | 0.902 | 0.554 | 0.457 | -0.359 | -0.398 | -0.773 (inactive) | 0.279 | -0.614 | -0.744 (inactive) | -0.921 | 0.192 (inactive) | -0.931 (inactive) | 0.203 (inactive) | -0.331 (inactive) | 0.116 (inactive) | 0.655 (inactive) | 0.84 (inactive) | -0.663 | 0.154
7 | O=C1[C@H]2[C@H]3[C@H](O)[C@H](O)CC(=NOCc4ccccc4)[C@@H]3CC[C@H]2C(=O)N1c1ccc(F)cc1F | 0.504 | -0.23 | 0.688 | 0.635 | 1.13 | 1.51 | -0.371 (inactive) | -0.261 | -1.57 | -1.03 (inactive) | 0.0979 | -0.584 (inactive) | 0.253 (inactive) | -1.42 (inactive) | 0.86 (inactive) | -2.15 (inactive) | -0.018 (inactive) | -0.714 (inactive) | -1.19 | -0.0563
8 | COC(=O)CC=C[C@@H](C)[C@@H](C=NO[C@@H]1O[C@H](COC(C)=O)[C@@H](OC(C)=O)[C@H](OC(C)=O)[C@H]1OC(C)=O)NS(=O)(=O)c1ccc(C)cc1 | -0.4 | -0.387 | -0.416 | 0.27 | -1.81 | -0.365 | -1.39 (inactive) | -0.736 | 0.049 | -0.251 (inactive) | 0.22 | 0.653 (inactive) | -1.04 (inactive) | -0.069 (inactive) | 0.298 (inactive) | -0.186 (inactive) | -1.8 (inactive) | -0.57 (inactive) | -0.437 | -0.177
9 | CCCNC(=O)OC[C@H]1O[C@H](CCON=C(C)CCC(=O)OC[C@H]2O[C@H](c3ccccc3)C=C[C@@H]2Oc2ccc(OC)cc2)C=C[C@@H]1Oc1ccc(OC)cc1 | 0.415 | 0.354 | -0.208 | -1.31 | -0.303 | 1.26 | 0.000229 (inactive) | 0.625 | 0.33 | 0.748 (inactive) | 0.704 | 0.195 (inactive) | 0.205 (inactive) | -1.13 (inactive) | 0.0525 (inactive) | 0.17 (inactive) | 0.629 (inactive) | 0.363 (inactive) | 1.31 | -0.171
